From PubChem BioAssay
Shown is part of a subset that was picked to be rich in hits.
Pf Dd2 growth: inhibitors of Plasmodium falciparum Dd2 growth | Potency, µM (titrated, usually from 28.9 µM), most hits filed as inhibitors | 120,000 tested, 4.3% active | P. falciparum Dd2 growth, SYBR Green, 72 h; active = well fitted inhibition curve with a large enough effect; also: nearly all actives have a fitted effect of over 65% in size
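Readout: SYBR Green fluorescence, 485 nm excitation, 535 nm emission, after ~16 h lysis at 37C. Before that, Dd2-infected red cells (2.5% hematocrit) grew 72 h with compound, 29 uM top final concentration.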
Large screens that a line does not name were inactive; ! = repeats disagree.

CCC(Nc1ccc(-c2nc(-c3ccccn3)no2)cc1[N+](=O)[O-])c1ccccc1 (configuration not stated)	Pf Dd2 growth 3.5µM
CC(C)NC(=O)N1CCC(c2nc(C3CCOCC3)no2)CC1	none
CC(=O)c1ccc(NC(=O)CCSc2nc(-c3ccco3)cc(C(F)(F)F)n2)cc1	none
CCOc1ccccc1CN1CCC2(CCN([S+](=O)([O-])c3cccc(C(F)(F)F)c3)CC2)Oc2ccccc21	Pf Dd2 growth 8.91µM
CCc1ccc(NC(=O)CSc2nc3ccccc3nc2Cc2ccc(C)cc2)cc1	none
CC(C)Cn1c(=O)[nH]c2cccnc21	none
COc1ccc([C@H]2C[C@@H](O)[C@@H](O)[C@@H]2NC(=O)Nc2ccc(C(F)(F)F)cc2)cc1	Pf Dd2 growth 3.16µM
COc1ccc(NC(=O)Cn2nnc3sc4c(c3c2=O)CCC(C)C4)c(OC)c1 (configuration not stated)	none
COCC(=O)NC[C@H]1CCN(Cc2sccc2C)C[C@H]1N(C)C	none
O=C(NCc1ccncc1)c1ccc2c(c1)OCCN(c1ccccc1)C2	none
Cc1cccc(CNC(=O)CN2CC(C)Sc3ccccc32)c1 (configuration not stated)	none
CCCCCC(=O)Nc1nc2c(s1)C[C@@H]1[C@](C)(CO)[C@H](O)CC[C@@]1(C)[C@@H]2CC(=O)N(C)Cc1ccccc1	none
CCOC(=O)c1ccc(NC(=O)CC2Nc3cc(C)c(C)cc3NC2=O)cc1 (configuration not stated)	Pf Dd2 growth 4µM
COC(=O)c1c(NC(=O)CCCOc2ccccc2C)sc2c1CCC(C)C2 (configuration not stated)	none
COc1ccc(CCNc2ncnc3c2CN(c2ccccc2C)C(=O)CN3C)cc1	none
Cc1ccc2oc(-c3ccc(NC(=O)c4cccc(F)c4)c(C)c3)nc2c1	none
CCCN1C(CC(C)C)=NS(=O)(=O)c2cc(NC(=O)c3cccs3)ccc21	Pf Dd2 growth 0.112µM
O=C1C(N2CCN(S(=O)(=O)c3ccc(Cl)cc3)CC2)CCN1CCc1ccccc1 (configuration not stated)	none
Cc1nnnn1CC(=O)Nc1nn(Cc2ccccc2)c2cccc(OC(C)C)c12	none
O=C(NCc1ccncc1)c1cc2n(n1)CC(c1ccc(Br)cc1)OC2 (configuration not stated)	none
CN(Cc1ccccc1)C(=O)c1ccc2c(c1)[nH]c(=O)n2C1CCC(O)CC1 (configuration not stated)	none
Cc1ccc(CCNc2ncnc3onc(-c4ccc(F)cc4)c23)cc1	none
O=C(c1ccoc1)N1CCC(N2C(=O)C3(CCCCC3)C2c2ccncc2)CC1 (configuration not stated)	none
CC(C)NC(=O)N[C@H]1C[C@@H](Cc2cc(CCO)on2)C1(C)C	none
COc1cc(-c2ccnc3nc(CC(C)C)nn23)cc(OC)c1OC	none
COc1ccc(CN2CCc3nc(N4CCN(C)CC4)[nH]c(=O)c3CC2)cc1	none
CCC[C@H]1CN(S(=O)(=O)c2ccc(-c3ccn[nH]3)o2)C[C@@H]1N	none
O=C(Nc1ccccc1)N[C@H]1C[C@H]2C(=O)NC[C@@H](CCC(=O)N3CCCCC3)N2C1	none
COc1ccc(CN2CCc3oc(C)c(C(=O)N4CCOCC4)c3C2)cc1	none
O=C(NC1CCCCC1)N1CCCCCC1c1nc(-c2ccncc2)no1 (configuration not stated)	none
Cc1nn(-c2ccccc2)c(Oc2ccccc2F)c1CCC(=O)NC1CC1	none
Cc1ccc(NC(=O)c2c(C)oc3ccc(O)c(CN(C)Cc4ccccc4)c23)c(C)c1	Pf Dd2 growth 1.26µM
CC(=O)Nc1ccc(CN2C3CCC2CN(C(C)C)C3)cc1	none
CN1CCN(C(=O)[C@@H]2CCC[C@@H](NCc3nccn3C)CN(C)C(=O)C2)CC1	none
O=C(NCCc1ccc(Cl)cc1)C1CCc2nnc(-c3ccc(Cl)nc3)n21 (configuration not stated)	Pf Dd2 growth 3.98µM
Cc1ccc(-c2cccc(C(=O)N3CCCC(O)(CN4CCCC4)C3)c2)o1 (configuration not stated)	Pf Dd2 growth 11µM
Cc1ccc(N2CC(c3noc(-c4ccc5c(c4)OCO5)n3)CC2=O)cc1 (configuration not stated)	none
COC[C@@H]1CNC[C@H]1C(=O)NC1CC1	none
COc1ccc(OC)c(NCc2cccn2-c2nnc(N3CCC(C)CC3)s2)c1	none
COc1ccc(C(C)NC(=O)C2CCN(C(=O)c3ncn4c3COC(c3ccccc3)C4)CC2)cc1 (configuration not stated)	Pf Dd2 growth 7.94µM
COc1cccc(CNC(=O)c2cc(-c3ccc(Cl)s3)nc3ccccc23)c1	none
CCCCC(=O)Nc1ccc(NC(=O)CCCN2CCCC2=O)cc1	none
CC(=O)Nc1ccc(S(=O)(=O)N2CCN3C(=O)CN(C)C(=O)C3C2)cc1 (configuration not stated)	none
CCCCN1CCc2nc(N3CCN(C)CC3)ncc2C1	none
OCC1CN(Cc2ccc(Cl)cc2)CC12CCNCC2 (configuration not stated)	none
COc1ccccc1-c1nnc(C2CCN(S(=O)(=O)c3ccc(F)c(C)c3)CC2)o1	none
CN(Cc1cccnc1)c1nc2c(c(=O)[nH]1)CCN(Cc1ccc(Cl)c(F)c1)CC2	none
O=C(c1cccc(OC(F)(F)F)c1)N1CC(CO)C2(CCNCC2)C1 (configuration not stated)	none
O=C(COc1ccccc1)N1CCC2(CC1)CC(N(Cc1ccccc1)C1CC1)CCO2 (configuration not stated)	Pf Dd2 growth 3.2µM
Cc1ccccc1OCC(=O)Nc1ccc2nc(SCCOc3ccccc3)sc2c1	none
O=C(c1ccc2c(c1)N(Cc1cccc(Cl)c1)C(=O)c1ccccc1S2(=O)=O)N1CCCCCC1	none
CCOc1ccc(N(CC)C(=O)CCc2nc(-c3ccccc3F)no2)cc1	none
O=C1NCCCCCN(Cc2cccnc2)[C@@H]2CN(C(=O)Nc3ccccc3F)CC[C@@H]12	none
COc1cccc(C(=O)NCc2nnc3c(-c4nc(C)no4)cccn23)c1	none
O=C(CCN1CCCC1=O)NC1CCCN(CCCc2ccccc2)C1 (configuration not stated)	none
COCCOc1ccc2c(n1)CCN(C(=O)Cc1cccc(F)c1)C2	none
CCCN(CCC)CCCNC(=O)Cn1ncc2c3ccccc3n(Cc3ccccc3F)c2c1=O	Pf Dd2 growth 5µM
Cc1cc(C)c(S(=O)(=O)NCCn2c(C)cnc2C2CC2)cc1C	Pf Dd2 growth 11.2µM
COc1ccc(NC(=O)CCNS(=O)(=O)c2cccc3nsnc23)cc1	none
COc1ccc(-c2nnc(C[C@@H]3C[C@@H](C(C)C)[C@H](CN(C)CCc4ccccn4)C=C3C)o2)cc1	Pf Dd2 growth 11µM
Cc1ccc(C2Cn3nnc(-c4noc(-c5ccncc5)n4)c3CO2)cc1 (configuration not stated)	none
O[C@H]1[C@H](n2cc(-c3cccc(F)c3)nn2)c2ccccc2C12CCNCC2	none
CC(C)(C)OC(=O)N1CCC(c2c(C(=O)N3CCN(c4ccccn4)CC3)cnn2-c2ccc(F)cc2)CC1	none
CN(C)S(=O)(=O)NCc1cccnc1N1CCN(c2ccccn2)CC1	none
CCN1CCN(C(=O)CC2Sc3ncccc3N(CC)C2=O)CC1 (configuration not stated)	none
Cc1ccc(C(=O)N2CCC3(CC2)CCN(CCc2ccccc2)c2ccccc2O3)cc1	Pf Dd2 growth 11µM
COc1ccccc1N1CCN(c2ncc3c(n2)CCN(Cc2ccccc2C)C3)CC1	none
O=C(NC1CCCCC1)C1CN(S(=O)(=O)c2cc(F)cc(F)c2)CC12CCOCC2 (configuration not stated)	none
CCOC(=O)C1CCN(C(=O)CCN(CC)C(=O)c2cc(C)oc2C)CC1	none
CCOC(=O)N1CCc2c(sc3c2C(=O)NC(c2cc(OC)c(O)c(OC)c2)N3)C1 (configuration not stated)	none
COc1ccc(-c2nc(C(C)C)nc3c2CCN(C(=O)NC2CCCC2)CC3)cc1	none
COc1ccc(Cl)cc1NC(=O)c1c(NCc2cccnc2)sc2c1CCCC2	Pf Dd2 growth 11µM
CCN1c2cc(C(=O)NC3CCCC3)ccc2C(=O)N2CCCCCC21 (configuration not stated)	none
